In PubChem BioAssay (NCI) one finds growth data, which are given here for 38 compounds.

Each structure is given as a SMILES string. The panel holds about 83,000 compounds, 20% with a hit somewhere; the sample as a whole holds those more often.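 Activity criterion: percent growth below 10, measured after cells in 96-well plates were exposed to a single compound concentration for 48 hours.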 The source made the active and inactive calls.

In this assay the test system is DU-145 prostate. Kind of assay: NCI-60 one-dose screen, 48 h (100 = growth as untreated, 0 = no growth, -100 = all killed). As to conditions: 10 µM.
On to `Cc1ccc(-c2nc3ccc(C(=O)N=Nc4c(O)[nH]c5ccc(Br)cc45)cc3[nH]2)cc1`, for which the growth is 17.2% (inactive).

`CCCCCc1ccc(S(=O)(=O)Nc2cc(-c3csc(N(C)C(C)=O)n3)ccc2N2CCN(C)CC2)cc1`: the growth is 70.5% (inactive).

Turning to `Cc1ccc(NC(=O)NCn2c(=O)[nH]c3ccccc3c2=O)cc1`, the growth was 89% (inactive).

Turning to `Cc1ccc(C(=O)NCCCNc2nc(Nc3ccc(N4CCN(C)CC4)cc3)nc3ccsc23)cc1`, the growth was 58.7% (inactive).

For `CNC(=O)c1cccc(N2CCc3c2ccc(NC(=O)Nc2ccc(N4CCN(C)CC4)c(C(F)(F)F)c2)c3F)c1`, the growth is -76.2% (active).

Consider `COC1CC(Cn2cc(COc3ccc4ccc(=O)oc4c3)nn2)C(OCc2ccccc2)C(OCc2ccccc2)C1OCc1ccccc1` (stereo not drawn), for which the growth was 101% (inactive).

Take `Cc1ccc(NC(=O)c2ccc(-n3c(=O)[nH]c4ccccc4c3=O)cc2)cc1`: the growth is 102% (inactive).

For `O=C(Cn1cc(CSc2nnc3oc4ccccc4n23)nn1)Nc1ccc(Br)cc1`, the growth is 92.3% (inactive).

On to `NC(=Nc1ccc(OCCCCCCCCn2ccnn2)cc1)c1ccccc1`, for which the growth was 26.7% (inactive).

For `C=C(C)[C@@H]1CC[C@]2(C)[C@H](CC=C3[C@@H]4CC(C)(C)CC[C@]4(C(=O)N4CCOCC4)CC[C@]32C)[C@@]1(C)CCCN`, the growth was -93.1% (active).

Turning to `CC(=C(c1ccc(OCCN2CCCCC2)cc1)c1ccc(OCCN2CCCCC2)cc1)c1ccccc1`, the growth was 62.5% (inactive).

With `CN1CCN(c2ccc(Nc3nc(NCCCNC(=O)c4ccccc4)c4sccc4n3)cc2)CC1`, the growth is 75.5% (inactive).

With `COc1cccc(C(N)=Nc2ccc(OCCCCCCn3cncn3)cc2)c1`, the growth was 33% (inactive).

As to `O=C(CS(=O)(=O)c1oc(-c2ccc(Cl)cc2)nc1S(=O)(=O)c1ccccc1)N1CCCC1`, the growth was -100% (active).

For the compound `CC1(C)CC[C@]2(C(=O)N3CCOCC3)CC[C@]3(C)C(=CC[C@@H]4[C@@]5(C)CC[C@H](NCO)C(C)(C)[C@@H]5CC[C@]43C)[C@H]2C1`, the growth is -89.4% (active).

On to `CC(=O)NCC1=C(C)C=C2C(=O)[C@](C)(O)C3(CC3)C(C)=C21`, for which the growth was -10.7% (active).

In the case of `C#Cc1ccc(S(=O)(=O)Nc2cccc(-c3csc(NC(C)=O)n3)c2)cc1`, the growth is 82.6% (inactive).

As for `C=C[C@H]1[C@H](O[C@@H]2OC(CO)[C@@H](O)[C@H](O)C2OC(=O)c2c(O)cc(O)cc2-c2cccc(O)c2)OC=C2C(=O)OCC[C@H]21` (stereo partly drawn), the growth is 105% (inactive).

As for `O=C(c1ccc(-n2c(=O)[nH]c3ccccc3c2=O)cc1)N1CCOCC1`, the growth was 105% (inactive).

For `CCN(CC)CCOc1ccc(C(=C(C)c2ccccc2)c2ccc(OCCN(CC)CC)cc2)cc1`, the growth was 41.4% (inactive).

On to `CNC(=O)c1cc(-c2ccc(NC(=O)Nc3ccc(C)cc3)cc2)nc2cccnc12`, for which the growth is 109% (inactive).

With `O=C(Cn1cc(CSc2nnc3oc4ccccc4n23)nn1)Nc1cccc(Cl)c1`, the growth is 85.6% (inactive).

As for `CC1(C)CC[C@]2(C(=O)NCCCNCCCCNCCCN)CC[C@]3(C)C(=CC[C@@H]4[C@@]5(C)Cc6c([nH]c7ccccc67)C(C)(C)[C@@H]5CC[C@]43C)[C@H]2C1`, the growth was 96.3% (inactive).

On to `CCC(C)S(=O)(=O)c1oc(-c2ccc(C)cc2)nc1S(=O)(=O)c1ccccc1` (stereo not drawn), for which the growth was -89.6% (active).

Consider `CC(=O)Nc1nc(-c2ccc(N3CCN(C)CC3)c(NS(=O)(=O)c3cccc4c(N(C)C)cccc34)c2)cs1`, for which the growth is 76.2% (inactive).

Take `N[C@@H](CSSC[C@H](N)C(=O)Nc1ccc(OCC2CCCC2)cc1)C(=O)Nc1ccc(OCC2CCCC2)cc1`: the growth is -88.4% (active).

As for `O=C(Nc1ccncc1)c1ccc(-n2c(=O)[nH]c3ccccc3c2=O)cc1`, the growth was 100% (inactive).

Consider `CN1CCN(c2ccc(Nc3nc(NCCCNC(=O)c4ccc(F)cc4)c4sccc4n3)cc2)CC1`, for which the growth was 75.5% (inactive).

As to `CC1(C)CC[C@]2(C(=O)O)CC[C@]3(C)C(=CC[C@@H]4[C@@]5(C)C/C(=C/c6ccncc6)[C@H](O)C(C)(C)[C@@H]5CC[C@]43C)[C@@H]2C1`, the growth was 57.9% (inactive).

Consider `Cc1cc2c(c(O)c1Br)-c1ncoc1C(=O)[C@]1(C)CC[C@H](C(C)C)[C@H]21`, for which the growth was 54% (inactive).

For the compound `Cc1ccc(/C=C(\C#N)n2nnc3c(F)cccc32)cc1`, the growth is 13.9% (inactive).

Consider `Cc1cc(C)nc(SCC(=O)Nc2ccc(S(N)(=O)=O)cc2)n1`, for which the growth is 114% (inactive).

Consider `COc1ccc(-c2nc(S(=O)(=O)c3ccc(C)cc3)c(S(=O)(=O)CC(=O)N(C)Cc3ccccc3)o2)cc1`, for which the growth was 35.5% (inactive).

In the case of `O=c1[nH][nH]c(Nc2ccccc2)c1N=Nc1ccc(F)cc1`, the growth was 102% (inactive).

For the compound `CN1CCN(c2ccc(Nc3nc(NCCCNC(=O)C4CCCCC4)c4sccc4n3)cc2)CC1`, the growth was 67.5% (inactive).

Consider `COc1ccc(-c2nc(S(=O)(=O)c3ccccc3)c(S(C)(=O)=O)o2)cc1`, for which the growth was -92.8% (active).

With `c1ccc(C(=C(c2ccc(OCCN3CCCCC3)cc2)c2ccc(OCCN3CCCCC3)cc2)C2CCCC2)cc1`, the growth is -45.2% (active).

As for `COc1ccc(C(C)=C(c2ccc(OCCCN(C)C)cc2)c2ccc(OCCCN(C)C)cc2)cc1`, the growth was -96.4% (active).
